Assay outcomes deposited in PubChem BioAssay by National Center for Advancing Translational Sciences (NCATS).
TDP1 cell CPT: DT40-hTDP1 cell growth loss with CPT; 420,000 compounds, 12% hits; chicken DT40 Tdp1-/-;hTDP1 cells + 20 nM CPT, ATP luminescence, 48 h; Potency, µM (top dose mostly 46.2 µM), for the others: top-dose activity change, negative = growth inhibition, most hits filed as inhibitors; AID 686979; further: nearly all actives have a fitted effect of over 55% in size
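Chicken DT40 Tdp1-/- cells complemented with human TDP1, 400 cells/well, exposed to compounds plus 20 nM camptothecin for at least 48 h at 37 C; viability read as ATP content by CellTiter-Glo luminescence.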
PLK1 PBD inh: inhibitors of human PLK1 polo-box domain binding; Potency, µM, without a hit: max response, negative = inhibition, usual class: inhibitors; 360,000 compounds, 2.8% hits; P53350; AID 720504; Plk1 PBD binding of FITC phosphopeptide, fluorescence polarization; further: series mostly up to about 57 µM; nearly all actives have a fitted effect of over 65% in size
Target sequence (P53350 whole entry, looked up, the tested form may be a part): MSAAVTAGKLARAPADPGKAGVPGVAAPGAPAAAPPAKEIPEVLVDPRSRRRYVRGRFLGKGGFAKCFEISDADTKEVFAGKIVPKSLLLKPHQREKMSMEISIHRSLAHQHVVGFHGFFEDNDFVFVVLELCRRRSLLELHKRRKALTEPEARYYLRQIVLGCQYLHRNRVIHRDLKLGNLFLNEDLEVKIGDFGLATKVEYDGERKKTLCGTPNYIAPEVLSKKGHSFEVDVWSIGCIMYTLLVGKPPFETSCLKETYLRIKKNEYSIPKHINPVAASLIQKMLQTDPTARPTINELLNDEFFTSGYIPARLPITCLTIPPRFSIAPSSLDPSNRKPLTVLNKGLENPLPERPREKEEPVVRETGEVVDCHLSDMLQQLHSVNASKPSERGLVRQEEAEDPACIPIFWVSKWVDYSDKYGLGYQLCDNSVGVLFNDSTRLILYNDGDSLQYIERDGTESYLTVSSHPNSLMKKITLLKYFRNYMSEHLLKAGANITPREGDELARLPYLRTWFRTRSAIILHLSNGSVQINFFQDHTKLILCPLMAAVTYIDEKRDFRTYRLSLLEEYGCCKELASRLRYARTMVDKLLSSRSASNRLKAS
TDP1 inh: blocks human tyrosyl-DNA phosphodiesterase 1; recombinant TDP1, AlphaScreen DNA substrate cleavage; AID 485290; Potency, µM (highest dose often 130 µM), without a hit: at the top dose activity change, negative = inhibition, hits mostly inhibitors; 350,000 compounds, 0.28% hits; Q9NUW8; further: nearly all actives have a fitted effect of over 40% in size
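Compounds were preincubated with Tdp1 (1 nM final) for 15 min at room temperature before substrate (15 nM final) started a 5 min reaction; beads (10 ug/ml final) were then added for 10 min before AlphaScreen detection.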
VDR inhibitor: blocks the human vitamin D receptor. P11473. VDR-SRC2-3 peptide fluorescence polarization, 2 h. Potency, µM, without a hit: max response, negative = inhibition, most hits filed as inhibitors. 400,000 compounds, 0.93% hits. AID 504847
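Measured by FP: displacement of SRC2-3 coactivator peptide from VDR by library compounds, following a two-hour ambient incubation.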
GCN5L2 inh: GCN5L2 (KAT2A) acetyltransferase inhibition; GCN5L2 HAT assay, ThioGlo1 CoA-SH fluorescence; 390,000 compounds, 0.21% hits; Potency, µM (top dose mostly 58.9 µM), without a hit: at the highest dose activity change, negative = inhibition, usual class: inhibitors
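qHTS, 1536-well. 20nM enzyme, pH 7.5 HEPES/EDTA/Tween-20 buffer; 15 min compound preinc., RT. Start: 75uM H3(1-25), 70uM AcCoA, 50uM ThioGlo1. Read Ex340/Em540 at t=0 (autofluorescence flag) and t=20 min.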
DT40 TDP1 no CPT: qHTS for Inhibitors of human tyrosyl-DNA phosphodiesterase 1 (TDP1): qHTS in cells in absence of CPT. DT40 Tdp1-/- hTDP1 cells, no CPT, ATP luminescence, 48 h. AID 686978, 2013. 420,000 compounds, 15% hits. Potency, µM (highest dose often 46.2 µM), inactives show top-dose activity change, negative = growth inhibition, hits mostly inhibitors; further: nearly all actives have a fitted effect of over 55% in size
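Growth of hTDP1-complemented DT40 Tdp1-knockout cells is measured by ATP luminescence after at least 48 hr compound exposure at 37 °C, with DMSO substituting for the 20 nM CPT used in the parallel screen.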
The depositor's hits bear a star; ? = inconclusive; nt = no result given; ! = a repeat was not active; [ ] = remark or other dose. The list is not random: actives were taken first. Their share in the collection is about 18%. The call rests on the fitted dose curve; in most records, active means well fitted curve in the direction sought with a large enough effect; inconclusive means small, poorly fitted or top-dose-only effect, or another doubt; inactive means no such curve, though single readings can be large; an effect the other way counts as inactive or inconclusive. On the % scale 0 is the no-effect control and ±100 the full control effect; potency means the concentration at half of the fitted maximal effect.

SMILES	TDP1 cell CPT	PLK1 PBD inh	TDP1 inh	VDR inhibitor	GCN5L2 inh	DT40 TDP1 no CPT
CCN(C[C@H]1N[C@@](CC)(C(=O)OC)[C@H]2C(=O)N(Cc3ccccc3)C(=O)[C@@H]12)C(=O)Nc1ccc(Cl)cc1	?	-1%	nt	-5%	-2%	21µM*
CN(C(=O)CSc1nc2ccc(NC(=O)COc3ccc(Cl)cc3)cc2s1)c1ccccc1	13µM*	nt	-3%	2%	-5%	10µM*
CC(=O)O[C@@H]1CN2CCC1CC2	-4%	nt	-4%[56.1 µM]	0%	-7%	-6%
CCN(CC)c1ccc(CN(C)CCc2ccc(OC)c(OC)c2)cc1	23µM*	-5%	1%	11%	0%	?
CCCCNC(=O)c1c(N)n(CCCOC)c2nc3ccccc3nc12	?	-3%	nt	50µM*	0%	?
COc1ccc(-n2c(/C=C/c3ccc(O)c(O)c3)nc3ccccc3c2=O)cc1	?	42%	nt	-8%	-20%	18µM*
CC1Cc2cc3c(cc2C(c2ccc(N)cc2)=NN1)OCO3 (stereo not given)	nt	nt	13%	nt	nt	nt
COc1ccccc1N1CCN(C(=O)CCS(=O)(=O)c2ccc3c(c2)oc(=O)n3C)CC1	-10%	-20%	1%	8%	-1%	27%
CCc1ccccc1Nc1nn2c(=O)c3ccc(C(=O)Nc4cc(C)cc(C)c4)cc3nc2s1	8.2µM*	nt	6%	13%	3%	8.2µM*
Oc1c(Cl)cccc1Cl	nt	nt	3%	nt	nt	nt
CN1C(=O)/C(=C\c2ccc(N3CCCCC3)o2)C(=O)NC1=S	-21%	68%	-6%	-1%	-2%	?
Cc1ccc2n1Cc1cnnn1-c1ccccc1-2	?	3%	nt	nt	nt	?
CN1CCCC2(CCN(C(=O)Oc3ccccc3)CC2)C1	14%	nt	nt	-1%	-11%	-5%
O=C(C(=C1N(Cc2ccc(Cl)nc2)CCN1Cc1ccc(Cl)nc1)[N+](=O)[O-])C(Cl)Cl	?	?	nt	-5%	18%	16µM*
[O-]c1ccccc1-[n+]1c(-c2ccccc2)cc(-c2ccccc2)cc1-c1ccccc1	2.1µM*	-12%	4%	5%	0%	2.1µM*
CCN1/C(=C/C=C/C2=[N+](CC)c3ccccc3C2(C)C)C(C)(C)c2ccccc21	0.15µM*	91%	nt	nt	nt	0.13µM*
O=[N+]([O-])c1ccc(N2CCCC2)c2ncccc12	-10%	-10%	8%	0%	-1%	4%
O=C(O)CCCOc1ccc(Cl)cc1Cl	9%	-27%	6%	-3%	4%	1%
CCCNC(=O)N1[C@H]2CC[C@@H]1C(C(=O)OC)=C(c1ccc(OC)c(OC)c1)C2	-3%	-22%	0%	-7%	-13%	-11%
O=C1NC(=O)C(=Cc2ccco2)C(=O)N1	?	4.7µM*	nt	4%	nt	-30%
CC(C)C[C@H]1CN([C@@H](CC(C)C)CN2CCCC2CN2C(=S)NC[C@@H]2Cc2ccc(O)cc2)C(=S)N1CC1CCCCCC1 (stereo not given in full)	18µM*	-3%	nt	6%	nt	18µM*
CCOP(=O)(OCC)c1nc(-c2ccc(Br)cc2)oc1N1CCCCC1	10µM*	-9%	nt	-3%	-8%	8.2µM*
C/C=C1/CC(C)C(C)(O)C(=O)OCC2CCN3CCC(OC1=O)C23 (stereo not given)	-4%	-7%	-3%	3%	-4%	-6%
COc1ccc(-c2cc(-c3ccccc3)[n+](C)c(-c3ccccc3)c2)cc1	1µM*	-15%	-2%	0%	-5%	0.58µM*
CCCCn1c(=O)c(C(=O)Nc2ccccc2)c(O)c2ccccc21	3.7µM*	-12%	6%	-2%	-7%	4.1µM*
SMILES	TDP1 cell CPT	PLK1 PBD inh	TDP1 inh	VDR inhibitor	GCN5L2 inh	DT40 TDP1 no CPT
CCOc1ccc(C=C2C(=O)NC(=S)NC2=O)cc1OCC	1%	8.4µM*	nt	28µM*	nt	-4%
COC(=O)CC1Oc2ccc(C)cc2-n2cc(-c3ccc(F)cc3)nc21 (stereo not given)	18µM*	nt	12%	-5%	-4%	9.2µM*
CC(C)CCOP(=O)(c1ccc(N(C)C)cc1)C(O)c1ccc(Cl)cc1Cl (stereo not given)	16µM*	1%	nt	-12%	-19%	21µM*
COC(=O)[C@@H]1N=C(c2ccc(OC)cc2)O[C@]12C(=O)N(Cc1ccccc1)c1ccccc12	?	5%	nt	nt	nt	?
C[C@]12CC[C@H]3[C@@H](CC[C@@]45O[C@@H]4C(=O)C(C#N)C[C@]35C)[C@@H]1CC[C@@H]2O (stereo not given in full)	nt	nt	nt	?	-1%	nt
Cc1ccc(NC(=O)C2CCCN(C(=O)c3cnn(-c4ccccc4)c3-n3cccc3)C2)cc1 (stereo not given)	15µM*	nt	5%	3%	3%	18µM*
O=C1NC(=O)C(Sc2ccccc2[N+](=O)[O-])C(=O)N1	?	3µM*	14%	40µM*	-17%	?
C[C@H](CN1CCOCC1)C(C(=O)N1CCCC1)(c1ccccc1)c1ccccc1	?	nt	nt	nt	nt	42µM*
CCCOC(=O)c1c(C)oc2c1cc(NS(=O)(=O)c1ccc(OCC)cc1)c1ccccc12	1.5µM*	nt	nt	-11%	-1%	1µM*
Cc1cc(N2CCOCC2)ccc1/C=C1\C(=O)NC(=O)N(c2ccccc2)C1=O	-31%	12µM*	nt	?	-7%	?
CCOc1cc(CNCCc2cccc(F)c2)ccc1OC	?	-13%	nt	5%	-13%	?
COc1cc2c(cc1OC)C(C1c3cc4c(cc3CCN1C)OCO4)OC2=O (stereo not given)	1%	-12%	0%	-10%	-2%	5%
COc1cc(C)c(CN2CCN(c3ccccc3)CC2)cc1C	-10%	-7%	-6%	-11%	-3%	-6%
CNC(=O)O/N=C(/C)SC	-5%	nt	3%	4%	-2%	-3%
CN1[C@H](CC(=O)c2ccccc2)CCC[C@H]1C[C@H](O)c1ccccc1	-2%	nt	5%	8%	-9%	-25%
